Screening results: PubChem, National Center for Advancing Translational Sciences (NCATS)
Rhodamine fluor: rhodamine region autofluorescence | max dye-equivalent concentration, M | actives 0.05% (n = 59,000) | Rhodamine-region fluorescence, 547/598 nm, Tris buffer; active compounds read high; in the data active means max dye-equivalent concentration above about 11 nM; inconclusive means between about 1.1 nM and that limit
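Intrinsic compound fluorescence, ex 547 / em 598 nm, CCD imager. Tris 100 mM pH 8.0; 15 min RT. Output = rhodamine dye-equivalent concentration at each compound concentration.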
Resorufin autofl: compound fluoresces in the resorufin spectral region | Compound fluorescence, resorufin region 547/598 nm, buffer; active compounds read high | max dye-equivalent concentration, M | actives 0.04% (n = 59,000)
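Compounds in 100 mM Tris buffer, pH 8.0, incubated 15 min at room temperature, then read with 547 nm excitation and 598 nm emission filters. Fluorescence was converted to dye-equivalent concentration using an on-plate six-point resorufin standard curve.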
A647 autofl: A647 region autofluorescence | Compound fluorescence, A647 channel (570/671 nm), Tris buffer | max dye-equivalent concentration, M | 59,000 tested, under 10 active | AID 592
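Spectral profiling of library compounds in pH 8.0 Tris: 15 min room-temperature incubation, single ex/em pair (570/671 nm), response normalized to Alexa 647 equivalents.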
A488 fluor: A488 region autofluorescence; AID 591; max dye equivalency, M; compound autofluorescence, A488 spectral region, dye equivalency; Compound Type: qHTS ECL - MLSMR; actives 0.1% (n = 59,000)
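Read-out: relative fluorescence at 480/540 nm, expressed as Alexa 488 dye-equivalent concentration from a six-point A488 standard included per plate. Conditions: 100 mM Tris, pH 8.0; 15 min incubation, room temperature.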
TexasRed autofl: Texas Red region autofluorescence | actives 0.06% (n = 59,000) | max dye-equivalent concentration, M | AID 587 | Compound fluorescence, Texas Red channel, 547/618 nm; active compounds read high; in the data active means max dye-equivalent concentration above about 10 nM; inconclusive means between about 1.1 nM and that limit
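Compound fluorescence was read after 15 min at room temperature in 100 mM Tris, pH 8.0, using 547 nm excitation and 618 nm emission across a concentration series. It was expressed as Texas Red dye-equivalent concentration from an on-plate standard curve.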
Fluorescein autfl: compound autofluorescence in fluorescein spectral region. Compound autofluorescence, 480/540 nm, fluorescein-equivalent; active compounds read high. max fluorescein-equivalent concentration, M. actives 0.91% (n = 59,000). AID 593; in the data active means max fluorescein-equivalent concentration above about 10 nM; inconclusive means between about 1.1 nM and that limit
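Fluorescein stocks ranging 3 mM down to 300 nM, plus DMSO blanks, were pinned alongside compounds to build a per-plate standard curve. Buffer: 100 mM Tris, pH 8.0. Incubation 15 min, room temperature; filters 480/540 nm.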
Each line names hits and unclear results; the compound was inactive in the other large screens; ! = repeats disagree. The list is not random: actives were taken first. Their share in the collection is about 0.95%. Unless noted, how the calls were made is not given here.

CC(=O)C1=C(C)OC(N)=C(C#N)C1c1ccco1 (centres undefined)	Fluorescein autfl inconclusive
N[C@@H]1[C@@H]2[C@@H]3C[C@H]4N(CC[C@@]14C(=O)C(=O)O)CC3=CCO[C@@H]2CC(=O)O	Fluorescein autfl 1e-08M
CCOC(=O)C(C(=O)OCC)c1cc(Br)c2noc3c2c1C(=O)c1ccccc1-3	A488 fluor 1.2e-08M, Fluorescein autfl 2.6e-07M
O=c1oc2cc(O)ccc2c2c1CCCC2	TexasRed autofl inconclusive
COc1cccc(-c2nccc(NC3CCNCC3)n2)c1	Fluorescein autfl inconclusive
COc1ccc(CCn2c(=N)c(C#N)cc3c(=O)n4ccccc4nc32)cc1	Fluorescein autfl 1e-08M
CCOC(=O)c1sc(N)c(C#N)c1COC(=O)CNC(=O)c1ccccc1	Fluorescein autfl 3e-08M
CC(=O)c1c(C)[nH]c(C(=O)CSc2nc3ccccc3c(=O)n2CCCN2CCOCC2)c1C	TexasRed autofl inconclusive, Fluorescein autfl inconclusive
CN1CCc2c(sc3c2C(=O)NC(c2ccco2)N3)C1 (centres undefined)	Fluorescein autfl 1.3e-08M
O=C(Cn1cnc2c(nnn2-c2ccc(F)cc2)c1=O)NCC1CCCO1 (centres undefined)	none
CCOC(=O)Cc1nnc(NC(=O)CC)s1	TexasRed autofl inconclusive, Fluorescein autfl inconclusive
CC1=C(C#N)C(c2ccoc2)C(C(=O)OCc2ccccc2)=C(N)S1 (centres undefined)	none
Brc1ccc(-c2nnc3sc(CN4CCC5(CC4)OCCO5)cn23)cc1	Fluorescein autfl 1.1e-08M
Cc1cccc(-c2nnc(SCc3cc(=O)[nH]c4ccccc34)n2C)c1	TexasRed autofl inconclusive, Fluorescein autfl inconclusive
O=c1c(-c2ccc(Cl)cc2)nc2cnc(N3CCOCC3)nc2n1C1CC1	Fluorescein autfl 1e-08M
CCCC(=O)Nc1ccc(NC(=O)C2CC2)cn1	TexasRed autofl inconclusive
Cc1nc2ccc(Cl)cc2nc(C)/c1=N\O	A488 fluor inconclusive, TexasRed autofl inconclusive, Fluorescein autfl 1.1e-07M
CCOC(=O)CSC1=NC(=O)CS1	Fluorescein autfl 2e-08M
CCCn1c(=NC(=O)c2ccco2)c(C(=O)OCC)cc2c(=O)n3ccccc3nc21	none
Cc1cc(NC(=O)C2CC=CCC2C(=O)O)no1 (centres undefined)	TexasRed autofl inconclusive
COc1ccc2nc(N3CCCCC3)c(C#N)cc2c1	TexasRed autofl inconclusive, Fluorescein autfl 1.5e-08M
CC(=O)c1c(C)nc2cc(Cl)ccc2c1N	none
Cc1cc(C)n(-c2nc3c(c(=O)[nH]c(=O)n3C)n2Cc2ccccc2)n1	Fluorescein autfl inconclusive
CC(C)n1c(=NC(=O)c2ccco2)c(C#N)cc2c(=O)n3ccccc3cc21	TexasRed autofl inconclusive, Fluorescein autfl 1.1e-08M
Cc1cc(C)c2c(=O)[nH]c(=O)n(Cc3ccccc3)c2n1	Fluorescein autfl 1.3e-08M
Cc1csc(NC(=O)c2sc3nc(-c4cccs4)ccc3c2N)n1	Fluorescein autfl 1.4e-08M
Cn1c(C(=O)N2COCC2(C)C)cc2c(=O)n3ccccc3nc21	none
c1ccc(-n2ncc3c2ncn2nc(CSc4nc5ccccc5s4)nc32)cc1	Fluorescein autfl inconclusive
Cc1cc(=O)oc2c(CN3CCC(C)CC3)c(O)c(Cl)cc12	Rhodamine fluor inconclusive, Fluorescein autfl 1.1e-08M
COC(=O)c1ccccc1NC(=O)CN1CCC(C(=O)c2ccc3c(c2)OCCO3)CC1	none
CCN(CC)c1ccc2c(Cl)c(Br)c(=O)oc2c1	Fluorescein autfl inconclusive
Cc1oc(C)c2c(=O)ccc3c(c12)OC(N)=C(C#N)C3c1ccccc1 (centres undefined)	Fluorescein autfl 1.1e-08M
CN(C)c1ccc(N/C=C/C(=O)c2ccc(F)cc2)cc1	Fluorescein autfl 2.4e-08M
CCN1C(=O)/C(=C2\C=Cc3ccccc3N2CC)OC1=S	Rhodamine fluor 2.2e-08M, Resorufin autofl 2.2e-08M, A488 fluor 3.8e-08M, TexasRed autofl inconclusive, Fluorescein autfl 8e-07M
Cc1csc(SCC(=O)O)n1	none
CN(C)S(=O)(=O)N1CCc2ccccc21	none
CCN1C(=O)c2cccc3cccc1c23	TexasRed autofl inconclusive
COc1cc([C@@H]2[C@H]3CN(C)CC=C3C(C#N)=C(N)C2(C#N)C#N)cc2c1OCO2	Fluorescein autfl 1.1e-08M
COc1ccccc1N1CCN(C(=O)Cn2nnc(-c3ccncc3)n2)CC1	Fluorescein autfl inconclusive
